target: ANXA5; test: pooled miR-30 sensor sort-seq; sequence = guide strand; settings: shRNA
Further: reference of the scale not given here.

In order of rising sensor-assay potency score (higher = more potent):
1. TTTCTGTCAGTACTTTTTCATT  -1.52
2. TAATCTTTTGAATACAATCATC  -1.12
3. TTGAAATCCTGATATAGTCATG  -1.04
4. TTCTTCTTCATAAACTTGTTTG  -0.985
5. TTCTGATTTCAGGTCATCCAGA  -0.946
6. TACACTTTAGTACTACAGCAGT  -0.815
7. TTTCATTTGTTCCAGCTCCCTT  -0.639
8. TTCAACTTGAGCTTCATCAATT  -0.586
9. TAGATTTCACAACAGCAAGGAG  -0.538
10. TTCTTCCTAAACTCCTTCCTGA  -0.49
11. TAGCATAATAGAGGGTCTCTGC  -0.439
12. TTCTTCATAAACTTGTTTGATG  -0.36
13. TTCATAAGCATCATAAAGCCGA  -0.311
14. TTCGAATAGATTTCACAACAGC  -0.293
15. TCAAATGAGACACACTTCGTGT  -0.219
16. TTGGTCATGAGCATGCTAGTAT  -0.14
17. TTCTTCTATGACGTGTATGTGT  -0.0894
18. AACAGATCAATCTCACTCCTGG  -0.0547
19. TACTTGTCAAACACCTTTCTCA  0.224
20. TTAATTTTTCAAATTTTCCAGT  0.274
21. TAAATTGCCAGAAGTCTCGCGG  0.467

target: AP1S1; test: as above; settings: shRNA

In order of falling sensor-assay potency score (higher = more potent):
1. TTATAGACAACTTTGAGGTCCC  0.854
2. TGTGATGAGCTCATTGTCTTGG  0.479
3. TATATTTACAGTTATTAGGGAG  0.379
4. TTGAAGATGATGTCCAGCTCGC  0.319
5. TCTAAGAGCTCCACGTATCGGT  0.301
6. TTCCGTTCCTTGTCCGAAGTGG  0.268
7. TAAGAGCTCCACGTATCGGTGG  0.135
8. ATAGACAACTTTGAGGTCCCTC  0.0527
9. TCTTATAGACAACTTTGAGGTC  -0.45
10. TTCAGCACACTCTTCTTGGAGG  -0.8
11. TTGCAGTAGGTCAGCCTGCTCG  -0.856
12. TAGACAACTTTGAGGTCCCTCC  -0.899
13. TTTGCAGCCGCAGTTTTCCCTG  -0.931
14. ATCTCTTATAGACAACTTTGAG  -0.956
15. TTGTCTAAGAGCTCCACGTATC  -1.02
16. TATCTCTTATAGACAACTTTGA  -1.08
17. ATATCTCTTATAGACAACTTTG  -1.12
18. TCTCTTATAGACAACTTTGAGG  -1.16
19. TTTGAGGTCCCTCCACTCCAGG  -1.48

From the OligoGym collection
